Holding throughout (experiment): DAPPL (digital affinity profiling via proximity ligation, sequencing); 10 mM Tris-HCl pH 7.5, 50 mM NaCl, 1 mM DTT, 4% glycerol, room temperature, 30 min; GST-TFs on glutathione beads, 16-mer random dsDNA library, 0.1% formaldehyde crosslink after washing; high values mean tight binding
Assay [1] addresses T1, FLI1 (Homo sapiens, UniProt Q01543 1-452).
T1 sequence: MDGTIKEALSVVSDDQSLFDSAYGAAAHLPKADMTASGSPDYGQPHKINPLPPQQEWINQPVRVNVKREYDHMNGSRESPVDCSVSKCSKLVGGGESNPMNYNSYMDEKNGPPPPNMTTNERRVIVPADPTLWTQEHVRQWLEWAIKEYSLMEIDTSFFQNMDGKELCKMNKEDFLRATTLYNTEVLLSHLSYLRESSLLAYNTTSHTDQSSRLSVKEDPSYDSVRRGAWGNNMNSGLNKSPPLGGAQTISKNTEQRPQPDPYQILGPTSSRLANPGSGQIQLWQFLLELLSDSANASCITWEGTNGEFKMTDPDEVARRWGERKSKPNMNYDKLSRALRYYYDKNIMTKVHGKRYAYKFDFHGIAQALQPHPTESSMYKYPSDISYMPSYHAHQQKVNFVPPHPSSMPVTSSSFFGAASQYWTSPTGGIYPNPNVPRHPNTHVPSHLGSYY
The following applies: protein: recombinant; tags: N-terminal GST; dsDNA, one strand shown. The gist of the method: (§1)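 Binding signal is given per hexamer as its read frequency for a factor divided by its frequency in the tag-only sample. GST-fused human transcription factors were expressed in yeast, captured on glutathione beads, barcoded with DNA and pooled with that sample, then incubated with 200 nmole of a 16-mer random double-stranded DNA library in Tris/NaCl/DTT/glycerol buffer for 30 min at room temperature. The pools were then washed, crosslinked, proximity-ligated, amplified by PCR and sequenced on an Illumina NextSeq500.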

The target of assay [2] is T2, ELK1 (Homo sapiens, UniProt P19419 1-428).
T2 sequence: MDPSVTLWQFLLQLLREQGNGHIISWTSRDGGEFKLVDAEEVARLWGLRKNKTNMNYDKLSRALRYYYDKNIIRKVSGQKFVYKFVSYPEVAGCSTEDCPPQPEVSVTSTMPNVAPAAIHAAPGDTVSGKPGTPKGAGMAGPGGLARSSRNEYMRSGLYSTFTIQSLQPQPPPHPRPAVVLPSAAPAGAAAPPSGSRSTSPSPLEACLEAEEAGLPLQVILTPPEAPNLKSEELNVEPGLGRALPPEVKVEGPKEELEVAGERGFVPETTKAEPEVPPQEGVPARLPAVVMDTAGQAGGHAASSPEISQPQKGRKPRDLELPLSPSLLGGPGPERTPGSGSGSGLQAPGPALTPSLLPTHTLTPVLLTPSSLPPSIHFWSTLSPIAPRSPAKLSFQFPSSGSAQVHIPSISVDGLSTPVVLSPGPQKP
The following applies: protein: recombinant; tags: N-terminal GST; dsDNA, one strand shown. The method in brief:
as §1

Assay [3] deals with T3, GABPA (Homo sapiens, UniProt Q06546 1-454).
T3 sequence: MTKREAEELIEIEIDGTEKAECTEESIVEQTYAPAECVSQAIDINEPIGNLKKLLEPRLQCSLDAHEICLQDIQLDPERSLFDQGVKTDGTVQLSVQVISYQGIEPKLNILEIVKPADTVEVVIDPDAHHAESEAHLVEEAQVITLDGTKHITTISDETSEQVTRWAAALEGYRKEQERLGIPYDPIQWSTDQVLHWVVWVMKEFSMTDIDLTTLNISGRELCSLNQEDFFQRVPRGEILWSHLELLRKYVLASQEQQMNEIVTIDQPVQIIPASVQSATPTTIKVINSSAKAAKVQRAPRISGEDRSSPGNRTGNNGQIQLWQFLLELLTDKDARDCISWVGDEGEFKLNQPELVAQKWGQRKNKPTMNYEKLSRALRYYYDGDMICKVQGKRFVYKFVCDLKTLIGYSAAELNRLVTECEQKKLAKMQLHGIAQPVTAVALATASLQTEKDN
Particulars: protein: recombinant; tags: N-terminal GST; dsDNA, one strand shown. The gist of the method: as §1

The target in assay [4] is T4, ERG (Homo sapiens, UniProt P11308 1-479).
T4 sequence: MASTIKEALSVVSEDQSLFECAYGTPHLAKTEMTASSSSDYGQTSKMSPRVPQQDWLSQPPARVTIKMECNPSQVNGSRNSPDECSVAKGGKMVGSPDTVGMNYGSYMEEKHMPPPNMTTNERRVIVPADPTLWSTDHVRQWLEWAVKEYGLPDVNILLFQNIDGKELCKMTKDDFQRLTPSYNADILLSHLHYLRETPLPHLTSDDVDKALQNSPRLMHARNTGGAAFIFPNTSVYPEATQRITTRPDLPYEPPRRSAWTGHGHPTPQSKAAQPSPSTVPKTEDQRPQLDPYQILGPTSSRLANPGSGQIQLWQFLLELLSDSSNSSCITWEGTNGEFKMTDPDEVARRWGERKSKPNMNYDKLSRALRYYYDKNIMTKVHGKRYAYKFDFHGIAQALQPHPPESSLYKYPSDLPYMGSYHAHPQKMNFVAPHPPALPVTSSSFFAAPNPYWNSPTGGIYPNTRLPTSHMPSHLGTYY
The following applies: protein: recombinant; tags: N-terminal GST; dsDNA, one strand shown. The gist of the method: as §1

Assay [5] deals with ELF1 (Homo sapiens, UniProt P32519 1-619). Particulars: protein: recombinant; tags: N-terminal GST; dsDNA, one strand shown. The method in brief: as §1
For assay [6], the target named is T5, EHF (Homo sapiens, UniProt Q9NZC4 1-300).
T5 sequence: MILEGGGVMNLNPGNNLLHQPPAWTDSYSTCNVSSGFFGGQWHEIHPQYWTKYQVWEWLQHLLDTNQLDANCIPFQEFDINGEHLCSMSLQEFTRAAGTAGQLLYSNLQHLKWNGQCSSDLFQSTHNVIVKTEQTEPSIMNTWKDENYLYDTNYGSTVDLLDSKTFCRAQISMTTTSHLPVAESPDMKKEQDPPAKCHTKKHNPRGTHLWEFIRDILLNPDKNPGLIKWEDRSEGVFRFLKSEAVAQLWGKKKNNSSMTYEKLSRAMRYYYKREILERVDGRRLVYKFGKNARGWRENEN
The following applies: protein: recombinant; tags: N-terminal GST; dsDNA, one strand shown. The method in brief:
as §1

The target in assay [7] is SPI1 (Homo sapiens, UniProt P17947 1-270). Particulars: protein: recombinant; tags: N-terminal GST; dsDNA, one strand shown. The gist of the method:
as §1

For assay [8], the target named is SPIB (Homo sapiens, UniProt Q01892 1-262). The following applies: protein: recombinant; tags: N-terminal GST; dsDNA, one strand shown. The gist of the method: as §1
Assay [9] deals with T6, ELK3 (Homo sapiens, UniProt P41970 1-407).
T6 sequence: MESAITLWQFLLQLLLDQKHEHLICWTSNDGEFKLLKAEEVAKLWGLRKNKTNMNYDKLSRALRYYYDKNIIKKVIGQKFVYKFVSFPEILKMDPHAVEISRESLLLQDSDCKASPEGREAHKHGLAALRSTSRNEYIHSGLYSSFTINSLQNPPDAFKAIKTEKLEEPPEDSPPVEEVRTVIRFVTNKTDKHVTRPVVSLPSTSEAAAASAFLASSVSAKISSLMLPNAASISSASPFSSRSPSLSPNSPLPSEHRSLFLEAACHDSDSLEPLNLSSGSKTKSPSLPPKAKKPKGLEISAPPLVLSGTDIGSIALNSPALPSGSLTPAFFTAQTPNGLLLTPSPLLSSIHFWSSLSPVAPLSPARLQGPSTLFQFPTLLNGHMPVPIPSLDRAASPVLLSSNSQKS
The following applies: protein: recombinant; tags: N-terminal GST; dsDNA, one strand shown. The method in brief:
as §1

The target in assay [10] is T7, FEV (Homo sapiens, UniProt Q99581 1-238).
T7 sequence: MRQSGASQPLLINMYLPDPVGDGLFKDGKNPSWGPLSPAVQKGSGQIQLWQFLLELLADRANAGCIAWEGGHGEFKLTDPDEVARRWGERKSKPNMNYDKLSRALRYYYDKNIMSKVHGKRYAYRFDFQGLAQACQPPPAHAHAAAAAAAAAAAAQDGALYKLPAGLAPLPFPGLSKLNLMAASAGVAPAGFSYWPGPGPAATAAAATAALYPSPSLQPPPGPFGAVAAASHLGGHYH
Particulars: protein: recombinant; tags: N-terminal GST; dsDNA, one strand shown. The gist of the method: as §1

Assay [11] has as its target ETV5 (Homo sapiens, UniProt P41161 1-510). The following applies: protein: recombinant; tags: N-terminal GST; dsDNA, one strand shown. The gist of the method: as §1
In assay [12] the target is HSF1 (Homo sapiens, UniProt Q00613 1-529). Particulars: protein: recombinant; tags: N-terminal GST; chain copies: 3; dsDNA, one strand shown. The gist of the method: as §1
Assay [13] has as its target T8, SPIC (Homo sapiens, UniProt Q8N5J4 1-248).
T8 sequence: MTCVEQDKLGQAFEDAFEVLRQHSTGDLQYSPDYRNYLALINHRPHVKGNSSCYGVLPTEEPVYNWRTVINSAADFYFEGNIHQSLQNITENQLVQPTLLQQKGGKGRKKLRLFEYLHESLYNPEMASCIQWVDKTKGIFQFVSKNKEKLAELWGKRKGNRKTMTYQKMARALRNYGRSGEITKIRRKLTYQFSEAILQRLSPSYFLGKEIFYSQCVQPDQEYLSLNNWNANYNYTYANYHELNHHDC
Particulars: protein: recombinant; tags: N-terminal GST; dsDNA, one strand shown. The gist of the method: as §1

Assay [14] has as its target ELF4 (Homo sapiens, UniProt Q99607 1-663). The following applies: protein: recombinant; tags: N-terminal GST; dsDNA, one strand shown. The gist of the method: as §1
The target in assay [15] is T9, ELK4 (Homo sapiens, UniProt P28324-2 1-405).
T9 sequence: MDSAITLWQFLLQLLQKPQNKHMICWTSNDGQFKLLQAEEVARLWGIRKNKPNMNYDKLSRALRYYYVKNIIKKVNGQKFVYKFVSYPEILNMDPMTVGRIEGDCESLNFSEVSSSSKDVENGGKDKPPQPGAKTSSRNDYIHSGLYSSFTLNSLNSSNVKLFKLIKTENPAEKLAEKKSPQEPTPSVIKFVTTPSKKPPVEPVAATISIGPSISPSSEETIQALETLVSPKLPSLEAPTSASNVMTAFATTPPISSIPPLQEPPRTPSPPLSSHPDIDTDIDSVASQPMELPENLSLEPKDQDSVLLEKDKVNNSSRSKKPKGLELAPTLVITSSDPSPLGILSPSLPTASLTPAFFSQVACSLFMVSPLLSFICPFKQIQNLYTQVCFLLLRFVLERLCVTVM
Particulars: protein: recombinant; tags: N-terminal GST; dsDNA, one strand shown. The gist of the method: as §1

Assay [16] has as its target T10, ETV2 (Homo sapiens, UniProt O00321 1-342).
T10 sequence: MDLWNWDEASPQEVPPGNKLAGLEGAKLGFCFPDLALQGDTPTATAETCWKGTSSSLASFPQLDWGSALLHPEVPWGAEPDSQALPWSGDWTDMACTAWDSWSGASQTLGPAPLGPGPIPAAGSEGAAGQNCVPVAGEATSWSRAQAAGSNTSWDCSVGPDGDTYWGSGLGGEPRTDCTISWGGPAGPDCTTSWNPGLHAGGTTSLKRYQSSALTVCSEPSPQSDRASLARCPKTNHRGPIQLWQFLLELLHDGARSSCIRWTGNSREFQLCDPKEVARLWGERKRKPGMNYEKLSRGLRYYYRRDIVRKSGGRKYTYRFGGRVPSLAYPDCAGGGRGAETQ
The following applies: protein: recombinant; tags: N-terminal GST; dsDNA, one strand shown. The gist of the method:
as §1

The target in assay [17] is T11, ELF3 (Homo sapiens, UniProt P78545 1-371).
T11 sequence: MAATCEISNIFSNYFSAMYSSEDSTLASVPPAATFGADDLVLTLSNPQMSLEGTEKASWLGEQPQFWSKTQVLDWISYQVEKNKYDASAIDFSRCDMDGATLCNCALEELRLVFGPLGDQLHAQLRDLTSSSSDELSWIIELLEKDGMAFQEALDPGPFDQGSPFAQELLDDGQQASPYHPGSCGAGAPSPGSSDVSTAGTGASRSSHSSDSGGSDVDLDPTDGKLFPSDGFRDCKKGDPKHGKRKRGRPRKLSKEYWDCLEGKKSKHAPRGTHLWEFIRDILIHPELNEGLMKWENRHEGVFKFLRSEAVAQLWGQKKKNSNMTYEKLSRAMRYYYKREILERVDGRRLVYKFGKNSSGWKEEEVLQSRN
The following applies: protein: recombinant; tags: N-terminal GST; dsDNA, one strand shown. The method in brief:
as §1

Assay [18] concerns the target CRX (Homo sapiens, UniProt O43186 1-299). The following applies: protein: recombinant; tags: N-terminal GST; dsDNA, one strand shown. The gist of the method:
as §1

The target of assay [19] is ETV1 (Homo sapiens, UniProt P50549 1-477). Particulars: protein: recombinant; tags: N-terminal GST; dsDNA, one strand shown. The method in brief:
as §1

Binding signal data for one sequence are collected here from publication PMC7862700, “An all-to-all approach to the identification of sequence-specific readers for epigenetic DNA modifications on cytosine”.

Chain of ELF4 (Q99607 whole entry): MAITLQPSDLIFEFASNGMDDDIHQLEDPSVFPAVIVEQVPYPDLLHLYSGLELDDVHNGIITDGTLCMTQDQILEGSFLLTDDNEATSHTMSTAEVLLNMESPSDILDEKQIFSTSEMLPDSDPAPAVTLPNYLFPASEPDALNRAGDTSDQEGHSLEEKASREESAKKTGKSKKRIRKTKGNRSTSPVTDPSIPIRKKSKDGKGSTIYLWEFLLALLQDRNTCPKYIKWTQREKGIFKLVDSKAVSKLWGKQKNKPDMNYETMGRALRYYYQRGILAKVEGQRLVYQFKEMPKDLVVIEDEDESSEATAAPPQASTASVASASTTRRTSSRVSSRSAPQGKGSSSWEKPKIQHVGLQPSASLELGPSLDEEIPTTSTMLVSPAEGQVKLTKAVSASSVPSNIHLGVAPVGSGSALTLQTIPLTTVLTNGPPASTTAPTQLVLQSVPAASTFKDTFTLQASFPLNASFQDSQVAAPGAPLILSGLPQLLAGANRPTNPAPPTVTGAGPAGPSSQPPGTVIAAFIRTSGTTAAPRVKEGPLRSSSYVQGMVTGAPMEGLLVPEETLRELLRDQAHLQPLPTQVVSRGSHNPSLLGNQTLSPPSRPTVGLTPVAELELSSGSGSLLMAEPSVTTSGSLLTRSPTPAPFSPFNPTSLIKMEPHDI
Chain of SPIB (Q01892 whole entry): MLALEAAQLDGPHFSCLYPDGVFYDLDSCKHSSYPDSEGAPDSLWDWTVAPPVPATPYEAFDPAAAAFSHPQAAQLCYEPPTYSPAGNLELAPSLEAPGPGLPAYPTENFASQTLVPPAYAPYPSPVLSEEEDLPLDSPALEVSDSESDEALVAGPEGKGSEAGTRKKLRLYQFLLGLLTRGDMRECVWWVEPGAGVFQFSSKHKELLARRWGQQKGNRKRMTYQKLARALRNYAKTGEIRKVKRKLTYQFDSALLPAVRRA
Chain of HSF1 (Q00613 whole entry): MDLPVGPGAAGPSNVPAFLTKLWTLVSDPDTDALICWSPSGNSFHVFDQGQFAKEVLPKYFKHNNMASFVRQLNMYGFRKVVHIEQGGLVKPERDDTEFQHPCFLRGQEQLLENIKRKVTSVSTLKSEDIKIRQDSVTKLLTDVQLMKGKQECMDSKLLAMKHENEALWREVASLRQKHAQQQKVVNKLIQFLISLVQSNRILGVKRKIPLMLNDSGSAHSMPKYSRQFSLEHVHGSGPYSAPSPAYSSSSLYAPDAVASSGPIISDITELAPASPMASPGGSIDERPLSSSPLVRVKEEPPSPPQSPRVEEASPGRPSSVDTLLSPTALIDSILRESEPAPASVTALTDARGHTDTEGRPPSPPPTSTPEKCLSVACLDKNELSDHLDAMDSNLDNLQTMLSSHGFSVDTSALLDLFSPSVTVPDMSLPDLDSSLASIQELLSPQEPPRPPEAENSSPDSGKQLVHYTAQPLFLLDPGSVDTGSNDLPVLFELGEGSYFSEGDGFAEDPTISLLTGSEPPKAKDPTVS
Chain of ETV5 (P41161 whole entry): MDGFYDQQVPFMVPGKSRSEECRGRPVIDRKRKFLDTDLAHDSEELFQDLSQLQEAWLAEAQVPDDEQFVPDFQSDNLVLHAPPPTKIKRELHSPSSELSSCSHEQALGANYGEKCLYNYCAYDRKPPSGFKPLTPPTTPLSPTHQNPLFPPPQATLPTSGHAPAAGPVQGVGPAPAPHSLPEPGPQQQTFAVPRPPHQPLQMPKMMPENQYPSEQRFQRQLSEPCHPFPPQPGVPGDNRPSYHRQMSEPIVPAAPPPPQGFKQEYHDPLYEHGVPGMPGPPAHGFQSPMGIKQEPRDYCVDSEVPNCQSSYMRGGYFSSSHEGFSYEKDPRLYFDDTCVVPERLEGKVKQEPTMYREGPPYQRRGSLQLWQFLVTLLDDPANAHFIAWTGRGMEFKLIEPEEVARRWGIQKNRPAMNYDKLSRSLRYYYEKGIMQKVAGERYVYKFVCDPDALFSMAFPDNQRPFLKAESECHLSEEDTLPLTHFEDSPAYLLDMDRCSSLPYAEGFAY
Chain of CRX (O43186 whole entry): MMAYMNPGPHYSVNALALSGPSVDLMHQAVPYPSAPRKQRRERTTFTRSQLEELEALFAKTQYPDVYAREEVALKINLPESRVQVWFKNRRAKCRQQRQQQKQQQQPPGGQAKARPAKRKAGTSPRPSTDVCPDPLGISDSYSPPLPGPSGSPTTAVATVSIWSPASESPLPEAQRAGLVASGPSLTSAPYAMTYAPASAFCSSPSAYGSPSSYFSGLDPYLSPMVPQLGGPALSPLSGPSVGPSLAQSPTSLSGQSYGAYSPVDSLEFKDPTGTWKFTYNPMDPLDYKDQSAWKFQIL
Chain of ELF1 (P32519 whole entry): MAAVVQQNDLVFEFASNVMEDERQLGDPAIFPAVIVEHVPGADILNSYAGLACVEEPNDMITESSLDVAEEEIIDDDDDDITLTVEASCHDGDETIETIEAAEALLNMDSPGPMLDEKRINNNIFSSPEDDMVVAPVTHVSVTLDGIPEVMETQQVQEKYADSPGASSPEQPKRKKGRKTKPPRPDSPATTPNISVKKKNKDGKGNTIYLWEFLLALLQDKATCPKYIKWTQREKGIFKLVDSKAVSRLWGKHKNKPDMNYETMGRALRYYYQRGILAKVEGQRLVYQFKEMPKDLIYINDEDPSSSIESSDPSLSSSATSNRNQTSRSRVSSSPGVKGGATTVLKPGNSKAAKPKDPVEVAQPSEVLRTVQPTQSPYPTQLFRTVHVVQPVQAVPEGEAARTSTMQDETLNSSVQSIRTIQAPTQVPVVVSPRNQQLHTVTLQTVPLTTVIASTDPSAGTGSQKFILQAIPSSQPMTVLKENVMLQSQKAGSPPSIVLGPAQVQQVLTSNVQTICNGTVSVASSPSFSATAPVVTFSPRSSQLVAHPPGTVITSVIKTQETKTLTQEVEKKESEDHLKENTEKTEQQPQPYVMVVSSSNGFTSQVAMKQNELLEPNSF
Chain of ETV1 (P50549 whole entry): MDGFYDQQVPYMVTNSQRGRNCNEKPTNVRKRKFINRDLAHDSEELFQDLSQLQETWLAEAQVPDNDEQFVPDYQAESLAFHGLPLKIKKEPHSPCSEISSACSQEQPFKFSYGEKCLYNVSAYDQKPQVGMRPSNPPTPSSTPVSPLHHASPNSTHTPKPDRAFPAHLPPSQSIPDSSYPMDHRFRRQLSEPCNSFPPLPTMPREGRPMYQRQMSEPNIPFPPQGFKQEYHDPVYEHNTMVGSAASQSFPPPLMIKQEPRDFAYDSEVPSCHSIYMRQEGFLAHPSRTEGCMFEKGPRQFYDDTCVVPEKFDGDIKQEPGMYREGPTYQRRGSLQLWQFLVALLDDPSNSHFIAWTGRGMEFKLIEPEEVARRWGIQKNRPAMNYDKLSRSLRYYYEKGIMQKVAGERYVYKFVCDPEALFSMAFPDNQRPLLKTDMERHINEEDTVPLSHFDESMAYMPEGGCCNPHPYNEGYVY

As to CGACTA, the binding signal is 1.24 fold enrichment (6-mer frequency, TF over GST control) in assay [1]; 1.31 fold enrichment (6-mer frequency, TF over GST control) in [2]; 1.5 fold enrichment (6-mer frequency, TF over GST control) in assay [3]; 1.28 fold enrichment (6-mer frequency, TF over GST control) in [4]; 1.31 fold enrichment (6-mer frequency, TF over GST control) in [5]; 1.31 fold enrichment (6-mer frequency, TF over GST control) in assay [6]. Besides, the binding signal in assay [7] is 1.29 fold enrichment (6-mer frequency, TF over GST control); in assay [8] it was 1.32 fold enrichment (6-mer frequency, TF over GST control); in [9] it was 1.3 fold enrichment (6-mer frequency, TF over GST control); in assay [10], 1.31 fold enrichment (6-mer frequency, TF over GST control); in assay [11], 1.25 fold enrichment (6-mer frequency, TF over GST control); in assay [12] it was 1.52 fold enrichment (6-mer frequency, TF over GST control). The binding signal was 1.47 fold enrichment (6-mer frequency, TF over GST control) in assay [13]; 1.48 fold enrichment (6-mer frequency, TF over GST control) in [14]; 1.58 fold enrichment (6-mer frequency, TF over GST control) in [15]; 1.49 fold enrichment (6-mer frequency, TF over GST control) in assay [16]; 1.41 fold enrichment (6-mer frequency, TF over GST control) in assay [17]; 1.52 fold enrichment (6-mer frequency, TF over GST control) in assay [18]. Further, the binding signal in assay [19] was 1.4 fold enrichment (6-mer frequency, TF over GST control).
